The sample as a whole holds a higher share of hits than the screen did.
Vaccinia pol inh: vaccinia E9 polymerase processive synthesis inhibitors, primary screen, biochemical, absorbance | in vitro processive DNA synthesis, absorbance read-out; active compounds read low | normalized absorbance, % (test concentration not listed) | 0.94% of 46,000 active | AID 493162, 2011; in the data active = normalized absorbance mostly below about 85%, no sharp cut-off; inactive = mostly above about 86%
An asterisk follows results filed as active.

SMILES	Vaccinia pol inh
COc1ccc(CNC(=O)c2cn(C)c(=O)c3ccccc23)cc1	110
COC(=O)CSC1=C(C#N)C(=O)NC(c2ccccc2O)S1 (stereo not given)	91
CSc1ccc(Cl)c(C(=O)OCC(=O)C(C)(C)C)c1	91
CCCn1c2ccc(CC)cc2c2nc3ccccc3nc21	102
Cc1nc(NC2=NCN(Cc3ccccc3)CN2)nc2ccccc12	73*
COc1ccc(CNC(=O)COc2ccc(C#N)cc2)cc1	96
Cc1ccc(/C=C2/Sc3ccccc3NC2=O)cc1	99
CC1CN(C(=O)N2CCC(C(=O)O)CC2)c2cc(Cl)ccc2O1 (stereo not given)	68*
CN(C)CC(O)C12CC3CC(CC(C3)C1)C2 (stereo not given)	90
O=C(NN1C(=O)CSC1=S)c1ccccc1	100
CCOc1ccc(NCc2cn3cccnc3n2)cc1	91
CCOc1cccc(=NC2CCCCC2)c2c(C)n(C)c(C)c12	89*
N#Cc1c(NC(=O)C2=COCCO2)sc2c1CCCC2	83
N#CSC1C=CS(=O)(=O)C1 (stereo not given)	101
O=C(O)c1cc2ccc3cccc4ccc(c1)c2c34	77*
O=C(O)CC(C1CC=CCC1)N1Cc2ccccc2C1=O (stereo not given)	102
CC1(C)Cc2ccccc2/C(=C/C(=O)Nc2ccccc2)N1	86*
COCC(C)n1c(C)ccc1C (stereo not given)	94
c1ccc(CNc2ccc3c(ccc4c5ccccc5[nH]c34)n2)cc1	54*
CC(=O)NS(=O)(=O)c1ccc(-c2ccc(/C=C3/C(=O)NN(c4cccc(Cl)c4)C3=O)o2)cc1	100
CCOC(=O)N1CCC(NC(=O)CSc2cc(C)nc3c(-c4ccccc4OC)c(C)nn23)CC1	99
COc1ccccc1C1CCN(C(=O)CSCc2cccc3ccccc23)CC1	103
COc1ccccc1C1CC(=O)NC(SCC(=O)N2CCCC2)=C1C#N (stereo not given)	101
O=C(Cc1ccccc1)c1ccccc1	104
CN(C)CCNC(=O)c1cc(-c2cccs2)nc2ccccc12	76
SMILES	Vaccinia pol inh
Cc1cc(CN2CCS(=O)(=O)CC2)no1	114
O=C(COC(=O)Cc1c(F)cccc1Cl)NCc1ccc(Cl)cc1	107
CCNc1nc(SCc2ccc(Cl)cc2)nc2sc3c(c12)CCN(C)C3	53*
O=C(Cc1cccc2ccccc12)Nc1nnc(-c2ccccc2)s1	101
O=C(O)Cn1c2ccc(Cl)cc2c2nc3ccccc3nc21	53*
O=C(Cn1c(=O)n(Cc2ccc(C(=O)NC3CCCC3)cc2)c(=O)c2ccccc21)c1ccccc1	103
FC(F)(F)c1cc(C(F)(F)F)c2ccc(Cl)nc2n1	92
Cc1cc(Oc2ccc(C(F)(F)F)cc2-n2cccc2)cc(C)c1Cl	106
COc1ccc2[nH]c3c(N(C)C)ncnc3c2c1	64*
O=C(Cc1ccccc1)N1CCN=C1SCc1ccccc1	103
COc1cccc(N2C(=O)/C(=C/c3cccc(O)c3)SC2=S)c1	101
Cc1ccc(C(=O)CC(NCCc2c[nH]c3ccccc23)C(=O)O)cc1 (stereo not given)	101
O=C(OCC(=O)N1CCc2ccccc21)c1sc2ccccc2c1Cl	109
COc1cc(-c2nc3c4ccccc4c4ccccc4c3[nH]2)ccc1O	97
CCCNC(=O)C1CCN(c2cc(C)nc3c(-c4ccc(Cl)cc4)c(C)nn23)CC1	96
Nc1cc(=O)n(Cc2ccccc2)c(=O)n1-c1ccccc1	96
NC(=O)NC(=O)CC1Nc2ccccc2NC1=O (stereo not given)	99
COc1cc(/C=C2\SC(=S)N(C(C)C)C2=O)ccc1OCC(N)=O	89
Nc1cccc(NC(=O)CCC(=O)O)c1	72*
Cc1nc2ccc(Cl)cc2n1CO	100
Oc1[nH]c2ccccc2c1C=NCCc1ccccc1	100
CCn1c2ccccc2c2cc(C=Nc3ccc(Cl)cc3)ccc21	102
CSc1nc2ccc(NC(=O)C3COc4ccccc4O3)cc2s1 (stereo not given)	100
COC(=O)c1cc2c(s1)CCC2	92
CC(Nc1cc(C)ccn1)=C(C#N)C#N	63*
SMILES	Vaccinia pol inh
O=C(c1cnoc1)c1cc(Cl)cc(Cl)c1O	94
COc1ccc2c(c1)c1c3n2CCNC3CCC1 (stereo not given)	92
Cc1nn(C)c(C)c1NC(=O)/C=C/c1ccco1	103
O=C(NCC12CC3CC(C1)CC(CNC(=O)C(F)(F)F)(C3)C2)C(F)(F)F	101
O=C(O)c1c2ccccc2cc2ccccc12	100
CCSc1cc(CC)sc1C(=O)O	99
CCOC(=O)c1sc(Nc2ccccc2)nc1C	98
O=C(O)c1cc(C=Nc2ccc(S(=O)(=O)NC3NC=CS3)cc2)c2c(c1)COCO2 (stereo not given)	52*
CCCCN1CN=C(Nc2nc(C)c3ccccc3n2)NC1	96
COC(=O)CSc1nc(-c2ccccc2)cc(-c2ccccc2)c1C#N	99
CC(C)(C)C(=O)Cc1nc(O)cs1	114
Cc1cc(NS(=O)(=O)c2ccc(N=Cc3ccccc3O)cc2)no1	98
CN(C(=O)CSCc1ccc(Cl)cc1)c1ccccc1	95
COc1ccc(S(=O)(=O)NCCc2cc3ccc(OC)cc3[nH]c2=O)cc1	95
